Measurements: PubChem BioAssay (NCATS)
Records with an inconclusive call do not appear. Active and inactive are the calls of the source. Unless noted, calls come from the whole dose curve; as a rule, active = well fitted curve in the direction sought with a large enough effect; inconclusive = small, poorly fitted or top-dose-only effect, or another doubt; inactive = no such curve, though single readings can be large; an effect the other way counts as inactive or inconclusive.

Assays:
[1] = AP1 Signaling Pathway (AID 357; active = well fitted curve in either direction with a large enough effect, not every such curve was filed as active;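 note: ME-180 reporter cells stimulated with EGF at its EC50 level; % is set by controls: 0 for no effect and ±100 for the full control effect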); conditions: ME-180 AP-1-bla reporter, EGF-induced, beta-lactamase ratio, 5 h; at 7.69 µM (top of the series) unless noted
In short: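 Read-out was the 460nm/530nm emission ratio (excitation 405nm) after CCF4 loading for 2.5 hours at room temperature. Cells carried an AP-1-driven beta-lactamase reporter, were stimulated with EC50 EGF plus compound for 5 hours, and AC50 values came from titrations.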

[2] = molecular target: Cytochrome P450 1A2 (Homo sapiens) (UniProt P05177); test: p450-cyp1a2 (AID 410; calls by dose curve; note: potency is the fitted concentration of half-maximal effect;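 for activity change, negative = inhibition: -100% = full effect of reference inhibitor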)
In short: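 Read-out is luminescence from luciferin produced by CYP1A2 demethylation of Luciferin-ME (100uM, at Km). Detection reagent stopped the 60 min NADPH-dependent reaction; signals were normalized to 57 uM furafylline.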

[3] = NFAT Signaling Pathway (AID 444; active = well fitted curve in either direction with a large enough effect, not every such curve was filed as active;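 note: carbachol stimulus at about its EC50 of 1 µM final; % is set by controls: 0 for no effect and ±100 for the full control effect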); conditions: Jurkat NFAT-bla M1, carbachol, beta-lactamase ratio, 5 h; at 7.69 µM (top of the series) unless noted
In short: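 Jurkat cells carrying an NFAT-driven β-lactamase reporter and co-transfected muscarinic M1 receptor were treated with compound plus carbachol (1 uM final, an EC50 level) for 5 h at 37 °C. CCF4 loading followed for 1 h at RT; 460/530 nm ratio gave %activity.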

[4] = Stat Signaling Pathway (AID 446; active = well fitted curve in either direction with a large enough effect, not every such curve was filed as active;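 note: ME-180 cervical cancer cells given 40 pM IL-6 alongside compound; SIE-controlled beta-lactamase reporter measured as 460/530 nm FRET emission ratio; % is set by controls: 0 for no effect and ±100 for the full control effect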); conditions: ME-180 SIE beta-lactamase reporter, IL-6 stimulated, 5 h; at 7.69 µM (top of the series) unless noted
In short: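 Emission at 460 and 530 nm (excitation 405 nm) reports SIE-controlled beta-lactamase in ME-180 cells. Cells received compound with 40 pM IL-6 for 5 hrs at 37 C; data scaled between 300 pM IL-6 and 125 nM JAK-inhibitor controls.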

[5] = molecular target: Glucocorticoid receptor (Homo sapiens) (UniProt P04150); test: GR-GFP Redistribution (AID 450;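 active = compounds whose dose series gives a full or clear partial fitted curve of increased nuclear translocation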; note: potency is the fitted concentration of half-maximal effect); conditions: U2OS GR-GFP nuclear translocation, laser cytometry, 2 h
[6] = molecular target: Glucocorticoid receptor (Homo sapiens) (UniProt P04150); test: GR-EFC Redistribution (AID 451; calls by dose curve; note: potency is the fitted concentration of half-maximal effect); conditions: CHO-K1 GR-EFC translocation, beta-gal luminescence, 2 h
In short: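 CHO-K1 cells stably expressing nuclear-localized β-gal enzyme acceptor and GR fused C-terminally to the enzyme donor fragment; ligand-driven nuclear translocation restores β-gal by complementation. Compounds titrated up to 46 uM final, 2 h at 37 °C; luminescence read.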

[7] = molecular target: Mitogen-activated protein kinase 10 (Mus musculus) (UniProt Q61831); test: JNK3 AlphaScreen Assay (AID 530; active = well fitted curve in either direction with a large enough effect, not every such curve was filed as active;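 note: kinase came from lysate of stimulated human HepG2 cells; signal reports phosphorylation of biotinylated GST-cJun 1-79 at Ser73 with 10 µM ATP; % is set by controls: 0 for no effect and ±100 for the full control effect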)
In short: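 Biotinylated GST-cJun(1-79) served as substrate for JNK3 in HepG2 lysates stimulated with IL-1beta and TNF-alpha. ATP was 10 uM final, pH 7.6. Ser73 phosphorylation was quantified by AlphaScreen (680 nm excitation).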

[8] = molecular target: 3',5'-cyclic-AMP phosphodiesterase 4B (Homo sapiens) (UniProt Q07343); test: qHTS Assay for Inhibitors of PDE-IV (AID 607; active = well fitted activation curve with a large enough effect in the main read-out, with a control signal flat, not every such curve was filed as active; note: % of control where 0% means no effect)
In short: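 The readout is membrane depolarisation from a cAMP-sensing CNG channel, detected with a potential dye at ex 535/em 590. Cells were HEK293-derived (endogenous PDE-IV) at 1000 cells/well, titrated up to 22.9 uM final.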

[9] = molecular target: Cytochrome P450 3A4 (Homo sapiens) (UniProt P08684); test: qHTS Assay for Inhibitors and Substrates of Cytochrome P450 3A4 (AID 884); note: potency is the fitted concentration of half-maximal effect; nearly all actives have a fitted effect of over 50% in size
In short: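 Luminescent readout of luciferin produced by CYP3A4 (20 nM) dealkylation of Luciferin-PPXE, 25 uM (its KM). NADPH-driven reaction ran 60 min at RT after 10 min compound preincubation; data scaled to 57 uM ketoconazole as 100% inhibition.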

[10] = molecular target: Cytochrome P450 3A4 (Homo sapiens) (UniProt P08684); test: qHTS Assay for Activators of Cytochrome P450 3A4 (AID 885); note: nearly all actives have a fitted effect of over 65% in size
In short: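 Activators are scored by enhanced luminescence from CYP3A4 conversion of luciferin-PPXE (25uM, equal to KM) to luciferin, after 60 min at RT with an NADPH-regenerating system.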

[11] = molecular target: Dual specificity protein kinase CLK4 (Homo sapiens) (UniProt Q9HAZ1); test: qHTS Assay for Inhibitors of CDC-like Kinase 4 (Kinase-Glo Assay) (AID 1770); note: nearly all actives have a fitted effect of over 65% in size; note: potency is the fitted concentration of half-maximal effect
In short: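 Readout: Kinase-Glo luminescence from ATP left after a 4.5 h room-temperature reaction of 25 nM Clk4 with 100 uM RS peptide and 1 uM ATP (final). Buffer: 25 mM Tris pH 7.5, 10 mM MgCl2.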

[12] = molecular target: Dual specificity protein kinase CLK4 (Homo sapiens) (UniProt Q9HAZ1); test: qHTS Assay for Inhibitors of CDC-like Kinase 4 (ADP-Glo Assay) (AID 1771); note: nearly all actives have a fitted effect of over 70% in size; note: potency is the fitted concentration of half-maximal effect
In short: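 In this ADP-Glo format, 1 uM ATP and 100 uM RS peptide served as substrates for 25 nM Clk4 in Mg2+/EGTA/DTT/Triton buffer; reactions ran 1 hr at room temperature before luminescent ADP quantification.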

[13] = molecular target: Dual specificity protein kinase CLK4 (Homo sapiens) (UniProt Q9HAZ1); test: qHTS Assay for Inhibitors of CDC-like Kinase 4 (ADP-FP Assay) (AID 1795); note: nearly all actives have a fitted effect of over 60% in size; note: potency is the fitted concentration of half-maximal effect
In short: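 FP readout: Orange Transcreener ADP2 tracer (4 nM) plus ADP antibody, read after 30 min at room temperature. Kinase step: 6.25 nM Clk4, 100 uM RS peptide, 1 uM ATP, pH 7.5, 1 h.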

[14] = molecular target: Ubiquitin carboxyl-terminal hydrolase 1 (Homo sapiens) (UniProt O94782); test: Inhibitors of USP1/UAF1: Pilot qHTS (AID 504865); note: nearly all actives have a fitted effect of over 35% in size; note: potency is the fitted concentration of half-maximal effect
In short: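 1nM USP1/UAF1 + cpd, 15 min RT; start w/ Ub-Rho 150nM final; kinetic FL 480/540 nm, 6 reads q60 s. Buffer 50mM HEPES pH 7.8, 0.5mM EDTA, 1mM TCEP, 0.01% Tween-20, 0.1 mg/ml BSA.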

[15] = Primary qHTS for small molecule stabilizers of the endoplasmic reticulum resident proteome: Secreted ER Calcium Modulated Protein (SERCaMP) assay (AID 1508630); note: % is set by controls: 0 for no effect and ±100 for the full control effect
In short: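 The SH-SY5Y reporter protocol was run at 3 concentrations up to 38.3 uM (primary) or 11 concentrations (follow-up): 16 h compound, 100 nM thapsigargin for 4 h, then extracellular luciferase luminescence.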

[16] = molecular target: Lysosomal acid glucosylceramidase (Homo sapiens) (UniProt P04062); test: Glucocerebrosidase-p2 (AID 348; in the data active = potency below about 10 µM; note: potency is the fitted concentration of half-maximal effect); conditions: purified GBA, blue fluorogenic substrate, 40 min
In short: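 Normal human glucocerebrosidase (0.2 nM) with blue fluorogenic substrate (80 uM final) in citrate/phosphate pH 5.9 with 10mM sodium taurocholate, 0.01% tween-20; 40 min RT, NaOH/glycine stop; fluorescence Ex 365/Em 440; AC50 from a titration from 0.6 nM upwards.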

[17] = molecular target: Cytochrome P450 2D6 (Homo sapiens) (UniProt P10635); test: qHTS Assay for Inhibitors and Substrates of Cytochrome P450 2D6 (AID 891); note: potency is the fitted concentration of half-maximal effect; nearly all actives have a fitted effect of over 60% in size
In short: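 Luminescent read-out of luciferin formed by 5 nM human CYP2D6 demethylating 30 uM Luciferin-ME EGE (Km level) over 60 min at room temperature after NADPH regeneration addition. Data normalized to full inhibition by 1.43 uM quinidine.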

[18] = qHTS Assay for Identification of Small Molecule Agonists for Hypoxia Response Element Signaling Pathway (AID 914; active = well fitted activation curve with a large enough effect in the signal ratio, with a control signal flat, not every such curve was filed as active; the % refers to the signal ratio; note: potency is the fitted concentration of half-maximal effect); conditions: ME-180 (cervical carcinoma) HRE-bla reporter, beta-lactamase ratio, CoCl2, 17 h; activation: active compounds read high
In short: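 HRE-bla ME-180 assay for agonist-like enhancement of an EC50 CoCl2 stimulus: 17 h at 37 degrees Celsius, CCF4 for 2.5 h, ratiometric 460/530 nm signal converted to %Activity and fitted to AC50.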

Lysosomal acid glucosylceramidase (Homo sapiens), sequence (P04062 whole entry, looked up): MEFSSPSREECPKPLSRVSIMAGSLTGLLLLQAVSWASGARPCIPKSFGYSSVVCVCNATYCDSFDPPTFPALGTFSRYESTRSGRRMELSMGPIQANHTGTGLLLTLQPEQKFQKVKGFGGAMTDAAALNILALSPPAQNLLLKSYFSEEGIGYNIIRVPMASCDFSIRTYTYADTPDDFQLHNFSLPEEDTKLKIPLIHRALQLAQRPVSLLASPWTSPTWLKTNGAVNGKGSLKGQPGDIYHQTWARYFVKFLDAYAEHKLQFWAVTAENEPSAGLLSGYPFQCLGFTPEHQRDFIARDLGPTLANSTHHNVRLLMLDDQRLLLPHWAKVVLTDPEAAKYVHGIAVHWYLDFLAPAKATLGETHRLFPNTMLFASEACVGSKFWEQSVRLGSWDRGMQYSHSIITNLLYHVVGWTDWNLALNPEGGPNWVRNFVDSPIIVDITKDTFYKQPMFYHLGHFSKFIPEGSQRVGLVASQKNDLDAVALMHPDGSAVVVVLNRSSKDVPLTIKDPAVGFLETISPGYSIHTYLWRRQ
Cytochrome P450 3A4 (Homo sapiens), sequence (P08684 whole entry, looked up): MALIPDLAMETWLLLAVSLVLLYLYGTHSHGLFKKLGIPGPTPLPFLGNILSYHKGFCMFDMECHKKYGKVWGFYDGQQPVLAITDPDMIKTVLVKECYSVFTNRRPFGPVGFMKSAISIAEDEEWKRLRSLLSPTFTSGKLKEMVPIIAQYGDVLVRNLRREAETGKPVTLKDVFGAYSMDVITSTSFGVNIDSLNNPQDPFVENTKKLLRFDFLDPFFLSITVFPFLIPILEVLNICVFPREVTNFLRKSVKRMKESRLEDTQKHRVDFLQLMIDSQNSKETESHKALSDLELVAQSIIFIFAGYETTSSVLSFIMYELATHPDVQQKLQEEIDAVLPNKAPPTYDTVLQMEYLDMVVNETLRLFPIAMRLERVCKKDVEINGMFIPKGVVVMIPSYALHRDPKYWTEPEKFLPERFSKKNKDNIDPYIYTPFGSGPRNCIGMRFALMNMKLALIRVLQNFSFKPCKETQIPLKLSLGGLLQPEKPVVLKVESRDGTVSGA
Dual specificity protein kinase CLK4 (Homo sapiens), sequence (Q9HAZ1 whole entry, looked up): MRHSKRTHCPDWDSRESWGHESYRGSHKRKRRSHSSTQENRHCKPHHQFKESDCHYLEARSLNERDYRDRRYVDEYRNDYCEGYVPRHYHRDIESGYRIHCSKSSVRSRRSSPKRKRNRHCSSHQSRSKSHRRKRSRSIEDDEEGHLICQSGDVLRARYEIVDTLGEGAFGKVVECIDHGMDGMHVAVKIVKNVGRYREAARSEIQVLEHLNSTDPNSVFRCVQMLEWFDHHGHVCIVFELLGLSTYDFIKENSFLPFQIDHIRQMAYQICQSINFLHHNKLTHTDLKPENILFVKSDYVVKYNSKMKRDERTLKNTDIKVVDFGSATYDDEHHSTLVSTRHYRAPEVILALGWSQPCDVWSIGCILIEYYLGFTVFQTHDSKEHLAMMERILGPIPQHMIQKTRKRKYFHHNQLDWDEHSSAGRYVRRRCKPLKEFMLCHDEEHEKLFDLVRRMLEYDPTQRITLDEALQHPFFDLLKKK
Glucocorticoid receptor (Homo sapiens), sequence (P04150 whole entry, looked up, the tested form may be a part): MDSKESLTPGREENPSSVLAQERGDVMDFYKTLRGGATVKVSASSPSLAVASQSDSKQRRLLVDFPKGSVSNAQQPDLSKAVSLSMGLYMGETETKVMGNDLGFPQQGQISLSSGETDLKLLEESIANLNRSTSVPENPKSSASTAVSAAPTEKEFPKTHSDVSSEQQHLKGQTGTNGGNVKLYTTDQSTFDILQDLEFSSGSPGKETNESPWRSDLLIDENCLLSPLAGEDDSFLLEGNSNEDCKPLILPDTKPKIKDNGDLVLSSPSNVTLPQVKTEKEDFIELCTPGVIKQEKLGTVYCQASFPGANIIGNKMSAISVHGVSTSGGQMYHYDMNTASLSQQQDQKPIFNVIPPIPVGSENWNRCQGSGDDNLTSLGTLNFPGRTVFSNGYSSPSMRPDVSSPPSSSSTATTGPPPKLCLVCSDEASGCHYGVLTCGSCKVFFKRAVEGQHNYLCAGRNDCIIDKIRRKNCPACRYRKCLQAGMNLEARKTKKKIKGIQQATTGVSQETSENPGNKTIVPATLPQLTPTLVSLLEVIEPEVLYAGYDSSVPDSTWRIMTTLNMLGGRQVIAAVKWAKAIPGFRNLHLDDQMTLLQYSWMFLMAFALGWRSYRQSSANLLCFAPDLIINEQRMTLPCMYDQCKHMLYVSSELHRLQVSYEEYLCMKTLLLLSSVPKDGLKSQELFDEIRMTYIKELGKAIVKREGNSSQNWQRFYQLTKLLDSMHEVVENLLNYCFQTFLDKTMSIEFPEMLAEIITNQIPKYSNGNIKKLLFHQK
Ubiquitin carboxyl-terminal hydrolase 1 (Homo sapiens), sequence (O94782 whole entry, looked up): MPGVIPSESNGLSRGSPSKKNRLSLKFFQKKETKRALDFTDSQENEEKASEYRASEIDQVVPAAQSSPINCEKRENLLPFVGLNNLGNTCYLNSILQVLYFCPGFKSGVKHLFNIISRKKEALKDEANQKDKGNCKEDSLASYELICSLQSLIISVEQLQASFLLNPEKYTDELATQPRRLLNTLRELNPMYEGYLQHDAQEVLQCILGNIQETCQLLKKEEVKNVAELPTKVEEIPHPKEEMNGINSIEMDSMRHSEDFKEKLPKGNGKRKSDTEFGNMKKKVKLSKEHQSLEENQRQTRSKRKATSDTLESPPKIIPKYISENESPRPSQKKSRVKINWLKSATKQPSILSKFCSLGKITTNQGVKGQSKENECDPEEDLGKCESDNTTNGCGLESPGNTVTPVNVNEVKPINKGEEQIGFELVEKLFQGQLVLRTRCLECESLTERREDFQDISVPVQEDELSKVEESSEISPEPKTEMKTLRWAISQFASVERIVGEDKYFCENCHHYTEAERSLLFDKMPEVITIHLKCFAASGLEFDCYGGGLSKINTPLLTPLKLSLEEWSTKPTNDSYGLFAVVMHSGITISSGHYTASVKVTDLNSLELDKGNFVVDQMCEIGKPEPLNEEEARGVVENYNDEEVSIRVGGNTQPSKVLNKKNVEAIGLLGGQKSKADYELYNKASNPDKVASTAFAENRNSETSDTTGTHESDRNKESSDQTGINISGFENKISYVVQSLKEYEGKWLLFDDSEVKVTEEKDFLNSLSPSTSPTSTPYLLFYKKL
3',5'-cyclic-AMP phosphodiesterase 4B (Homo sapiens), sequence (Q07343 whole entry, looked up): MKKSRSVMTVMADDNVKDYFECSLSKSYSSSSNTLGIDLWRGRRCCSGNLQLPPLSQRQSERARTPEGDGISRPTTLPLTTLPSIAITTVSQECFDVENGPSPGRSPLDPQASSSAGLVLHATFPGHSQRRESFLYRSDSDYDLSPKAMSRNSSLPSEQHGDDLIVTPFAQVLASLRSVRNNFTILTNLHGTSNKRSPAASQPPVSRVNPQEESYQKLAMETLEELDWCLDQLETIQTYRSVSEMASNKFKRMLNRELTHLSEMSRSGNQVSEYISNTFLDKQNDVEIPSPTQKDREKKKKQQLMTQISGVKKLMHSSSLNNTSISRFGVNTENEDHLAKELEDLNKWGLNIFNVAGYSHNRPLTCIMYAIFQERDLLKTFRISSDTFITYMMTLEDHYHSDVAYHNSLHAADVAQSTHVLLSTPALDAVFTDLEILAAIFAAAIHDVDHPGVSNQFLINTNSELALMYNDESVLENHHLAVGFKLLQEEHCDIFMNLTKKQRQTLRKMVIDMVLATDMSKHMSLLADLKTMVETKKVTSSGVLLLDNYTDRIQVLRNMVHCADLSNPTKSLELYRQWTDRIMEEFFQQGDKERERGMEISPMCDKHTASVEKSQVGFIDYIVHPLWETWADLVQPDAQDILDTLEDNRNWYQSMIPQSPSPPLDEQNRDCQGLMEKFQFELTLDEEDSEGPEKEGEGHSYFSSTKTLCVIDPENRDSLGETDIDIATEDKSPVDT
Cytochrome P450 1A2 (Homo sapiens), sequence (P05177 whole entry, looked up): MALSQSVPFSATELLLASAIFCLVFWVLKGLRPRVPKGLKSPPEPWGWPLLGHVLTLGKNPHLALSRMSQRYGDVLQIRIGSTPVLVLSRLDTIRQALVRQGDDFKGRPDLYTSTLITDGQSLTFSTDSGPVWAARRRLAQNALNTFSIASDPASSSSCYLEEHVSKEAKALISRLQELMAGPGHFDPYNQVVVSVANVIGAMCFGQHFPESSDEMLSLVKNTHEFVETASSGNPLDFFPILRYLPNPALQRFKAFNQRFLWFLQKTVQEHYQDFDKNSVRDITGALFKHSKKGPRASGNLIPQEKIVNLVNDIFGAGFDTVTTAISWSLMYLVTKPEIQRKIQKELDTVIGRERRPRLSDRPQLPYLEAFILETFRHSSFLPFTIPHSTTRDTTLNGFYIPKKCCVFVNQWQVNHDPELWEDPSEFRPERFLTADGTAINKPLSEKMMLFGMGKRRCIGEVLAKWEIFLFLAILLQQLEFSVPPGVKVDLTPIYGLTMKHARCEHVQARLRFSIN
Cytochrome P450 2D6 (Homo sapiens), sequence (P10635 whole entry, looked up): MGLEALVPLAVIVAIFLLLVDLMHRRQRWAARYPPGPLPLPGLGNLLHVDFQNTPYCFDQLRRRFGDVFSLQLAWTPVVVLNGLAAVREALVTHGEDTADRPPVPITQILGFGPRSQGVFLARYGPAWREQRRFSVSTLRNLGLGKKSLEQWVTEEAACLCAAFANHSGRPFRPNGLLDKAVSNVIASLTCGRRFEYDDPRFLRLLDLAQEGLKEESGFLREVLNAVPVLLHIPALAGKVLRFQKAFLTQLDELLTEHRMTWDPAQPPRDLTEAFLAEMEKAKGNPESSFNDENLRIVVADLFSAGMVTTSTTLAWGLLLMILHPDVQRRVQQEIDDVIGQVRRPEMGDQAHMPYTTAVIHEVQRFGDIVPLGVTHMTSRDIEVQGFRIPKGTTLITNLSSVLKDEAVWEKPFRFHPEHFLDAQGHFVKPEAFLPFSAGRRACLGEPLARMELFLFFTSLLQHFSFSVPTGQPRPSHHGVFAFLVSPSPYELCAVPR

CN(Cc1ccco1)c1ncncc1-c1cccc(NS(C)(=O)=O)c1
inactive: activity change, negative = inhibition [1] -8.59% | activity change, negative = inhibition [3] -4.49% | activity, negative = inhibition [4] 8.28% | Potency [5] > 46 µM | Potency [6] > 46 µM | Potency [7] | Potency [8] | Potency [10] | Potency [11] | Potency [12] | Potency [13] | Potency [14] | outcome [15]
active: Potency [2] 15.8 µM | Potency [9] 0.794 µM

O=c1c(-c2ccccc2)nc2cnc(N3CCOCC3)nc2n1Cc1ccc(F)cc1
active: Potency [2] 20 µM
inactive: Potency [16] > 11.4 µM | Potency [5] > 9.22 µM | Potency [6] > 46 µM | Potency [7] | Potency [11] | Potency [12] | Potency [13] | Potency [14] | outcome [15]

N#Cc1cccc(-c2ccc3ncnc(N4CCNCC4)c3c2)c1
inactive: activity change, negative = inhibition [1] -0.846% | activity change, negative = inhibition [3] 6.74% | activity, negative = inhibition [4] 11.7% | Potency [5] > 46 µM | Potency [6] > 46 µM | Potency [7] | Potency [8] | Potency [10] | outcome [15]
active: Potency [2] 0.631 µM | Potency [11] 12.6 µM | Potency [12] 22.4 µM | Potency [13] 11.2 µM | Potency [14] 20 µM

Cn1c(=O)c(-c2ccc(Cl)cc2)nc2cnc(N3CCNCC3)nc21
active: activity change, negative = inhibition [3] 204% [activator]
inactive: Potency [16] > 11.4 µM | Potency [5] > 9.22 µM | Potency [6] > 46 µM | Potency [7] | Potency [8] | Potency [10] | Potency [11] | Potency [12] | Potency [13] | Potency [14] | outcome [15]

O=c1c(-c2ccc(F)cc2)nc2cnc(Oc3cccc(Cl)c3)nc2n1C[C@H]1CCCO1
inactive: Potency [16] > 11.4 µM | activity change, negative = inhibition [3] -18.3% | activity, negative = inhibition [4] -26% | Potency [5] > 9.22 µM | Potency [6] > 46 µM | Potency [7] | Potency [8] | Potency [10] | Potency [11] | Potency [12] | Potency [13] | Potency [14] | outcome [15]

CN(C)c1ncnc2ccc(-c3ccc4c(c3)OCO4)cc12
inactive: Potency [16] > 11.4 µM | activity change, negative = inhibition [3] -4.71% | activity, negative = inhibition [4] 1.73% | Potency [5] > 46 µM | Potency [6] > 46 µM | Potency [7] | Potency [8] | Potency [14] | outcome [15]
active: Potency [11] 0.199 µM | Potency [12] 0.158 µM | Potency [13] 0.1 µM

COc1ccccc1CNc1ccnc(-c2ccc(N(C)C)cc2)n1
inactive: activity change, negative = inhibition [1] -10.1% | activity change, negative = inhibition [3] -1.75% | activity, negative = inhibition [4] -10.8% | Potency [5] > 46 µM | Potency [6] > 46 µM | Potency [7] | Potency [8] | Potency [10] | Potency [11] | Potency [12] | Potency [13] | Potency [14] | outcome [15]
active: Potency [2] 0.794 µM | Potency [9] 7.94 µM | Potency [17] 0.501 µM

COc1ccc(CNc2ccnc(-c3ccc(N(C)C)cc3)n2)c(OC)c1
active: Potency [2] 3.16 µM
inactive: activity change, negative = inhibition [1] 8.69% | activity change, negative = inhibition [3] -3.37% | activity, negative = inhibition [4] -13.6% | Potency [5] > 46 µM | Potency [6] > 46 µM | Potency [7] | Potency [8] | Potency [10] | Potency [11] | Potency [12] | Potency [13] | Potency [14] | outcome [15]

CCNc1ncc2nc(-c3ccc(F)cc3)c(=O)n(C)c2n1
active: Potency [2] 0.501 µM
inactive: activity change, negative = inhibition [1] -8.75% | activity change, negative = inhibition [3] -26% | activity, negative = inhibition [4] -0.235% | Potency [5] > 9.22 µM | Potency [6] > 46 µM | Potency [7] | Potency [8] | Potency [11] | Potency [12] | Potency [13] | Potency [14] | outcome [15]

COc1ccc(-c2nc3cnc(N(C)C)nc3n(C3CC3)c2=O)cc1
inactive: Potency [16] > 11.4 µM | activity, negative = inhibition [4] 24.2% | Potency [5] > 9.22 µM | Potency [6] > 46 µM | Potency [7] | Potency [8] | Potency [11] | Potency [12] | Potency [13] | Potency [14] | outcome [15]

CN1CCN(c2ncc3nc(-c4cn(C)c5ccccc45)c(=O)n(CCc4ccccc4)c3n2)CC1
active: Potency [18] 3.16 µM
inactive: Potency [16] > 11.4 µM | Potency [2] | Potency [5] > 9.22 µM | Potency [6] > 46 µM | Potency [7] | Potency [8] | Potency [10] | Potency [11] | Potency [12] | Potency [13] | Potency [14] | outcome [15]

COc1cccc(Cn2c(=O)c(-c3ccc(Cl)cc3)nc3cnc(N4CCOCC4)nc32)c1
active: Potency [18] 1.58 µM
inactive: Potency [16] > 11.4 µM | Potency [5] > 9.22 µM | Potency [6] > 46 µM | Potency [7] | Potency [8] | Potency [11] | Potency [12] | Potency [13] | Potency [14] | outcome [15]

CN1CCN(c2ncc3nc(-c4cn(C)c5ccccc45)c(=O)n(Cc4cccs4)c3n2)CC1
active: Potency [18] 2.51 µM
inactive: Potency [16] > 11.4 µM | activity change, negative = inhibition [3] 3.65% | Potency [5] > 9.22 µM | Potency [6] > 46 µM | Potency [8] | Potency [11] | Potency [12] | Potency [13] | Potency [14] | outcome [15]
